Compound activity (PubChem)
Giardia kill = Giardia lamblia killing | Giardia lamblia trophozoite viability | activity change, % at 7.66 µM, hits read low | 0.15% of 340,000 active | AID 540267; in the data active = activity change below about -80%; inconclusive = between about -30% and that limit;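 note: parasites exposed to compound for two days anaerobically before the ATP read; % is set by controls: 0 for no effect and ±100 for the full control effect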
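Giardia lamblia trophozoites (100 cells/well) were incubated with compounds for 48 h at 37 deg C under anaerobic conditions. Viability was read as ATP content by one-step luminescence after 15-30 min at room temperature.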
MCF10A rereplic = induces DNA re-replication in MCF 10a normal breast cells; Potency, µM (highest dose often 46.1 µM), for inactives: at the top dose activity, positive = re-replication, usual class: activators; MCF 10A DNA re-replication, Hoechst nuclear intensity, 48 h; 2.9% of 350,000 active; AID 624296; note: potency is the fitted concentration of half-maximal effect; % of control where 0% means no effect; nearly all actives have a fitted effect of over 50% in size
uPA generation = blocks generation of uPA at the cell surface | 0.31% of 330,000 active | Potency, µM (top dose mostly 38.3 µM), for inactives: at the highest dose activity change, negative = inhibition, hits mostly inhibitors | cell surface uPA generation assay, qHTS | AID 540303; active = well fitted inhibition curve with a large enough effect; inconclusive = small, poorly fitted or top-dose-only effect; inactive = no such curve, though single readings can be large or run the other way; tested in mouse RAW 264.7 cells; note: potency is the fitted concentration of half-maximal effect; % is set by controls: 0 for no effect and ±100 for the full control effect; nearly all actives have a fitted effect of over 55% in size
SW480 rerep = inducers of DNA re-replication in SW480 colon cancer cells | SW480 DNA re-replication, Hoechst DNA content imaging, 48 h | Potency, µM (highest dose often 46.1 µM), inactives show at the top dose re-replication activation, most hits filed as activators | 1.8% of 340,000 active; note: potency is the fitted concentration of half-maximal effect; % of control where 0% means no effect; nearly all actives have a fitted effect of over 55% in size
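SW480 cells exposed to compounds for 48 hr at 37 C, 5% CO2, then Hoechst-stained 40 min. Nuclear DNA content imaged by fluorescence scanning (405 nm excitation, 500-530 nm emission); re-replication scored as increased high-intensity nuclei.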
* = called active by the depositor; ? = inconclusive; nt = not tested or not shown; [ ] = remark or other dose. Compounds with a hit are over-represented: about 4.3% of the library has one in this group of screens. Unless noted, calls come from the whole dose curve; as a rule, active = well fitted activation curve with a large enough effect; inconclusive = small, poorly fitted or top-dose-only effect; inactive = no such curve, though single readings can be large or run the other way.

SMILES | Giardia kill | MCF10A rereplic | uPA generation | SW480 rerep
Clc1ccc(Oc2cnns2)c(Cl)c1 | -6 | 5% | 2% | -1%
Cc1cc(C)c(S(=O)(=O)Nc2cc(C)on2)c(C)c1 | -6 | 0% | 1% | 1%
CCc1cc2c(=O)n(Cc3ccco3)c(SCC(=O)NCC3CCCO3)nc2s1 (stereo unspecified) | 5 | 3% | -18% | -2%
CN1CCC(OC(=O)C(Oc2ccc(Cl)cc2)Oc2ccc(Cl)cc2)CC1 | nt | -2% | nt | 7%
CCS(=O)c1ccccc1C(=O)OCC(=O)N1CCC(c2ccccc2)=N1 (stereo unspecified) | 0 | 12% | -37% | -41%
CC(NC(=O)c1cccc(S(=O)(=O)N(C)c2ccccc2)c1)c1cccnc1 (stereo unspecified) | -7 | 7% | -18% | -11%
CCC(C)C(NC(=O)OC(C)(C)C)C(=O)NC1COC2CC(n3ccc(NC(C)=O)nc3=O)OC12 (stereo unspecified) | 24 | nt | nt | nt
Cc1cc(NC2=CC(=O)C(=O)c3ccccc32)no1 | 10 | 13µM* | -13% | ?
COc1ccc(-c2cnc3c(c2)CCC3(C#N)C#N)cc1 | 14 | 4.1µM* | -7% | 3.3µM*
Cc1cccc(N(CC(=O)NC2CCCCC2)C(=O)c2ccc(C)s2)c1 | 20 | ? | 12% | 7.3µM*
CCc1ccccc1NC(=O)c1ccc(Cn2cc([N+](=O)[O-])cn2)cc1 | 12 | -2% | 6% | 1µM*
COc1cc(C2Nc3ccccc3C(=O)N2Cc2ccco2)cc(OC)c1OC (stereo unspecified) | -18 | nt | nt | nt
Cc1ccc(O)c(NC(=O)c2noc3c2CCc2ccccc2-3)c1 | -18 | ? | -5% | 15µM*
COC(=O)c1cn(NC(=O)C2CCC(C)CC2)c(=O)c2ccccc12 (stereo unspecified) | -18 | 1% | -7% | -3%
CSc1ccc(/C=C/C(=O)c2ccc(NC(C)=O)cc2)cc1 | -24 | ? | -13% | ?
CC(=O)Nc1ccc(NS(=O)(=O)c2ccc(C)cc2)c([N+](=O)[O-])c1 | -99* | -37% | 6% | -62%
CC(C)(C)c1cc(C(=O)N2CCc3ccccc32)ccn1 | -5 | 0% | nt | 17%
CC(=O)c1nc2ccccc2n1CCc1ccccc1 | -17 | 1.8µM* | -9% | -22%
Oc1c(Br)cc(Br)cc1CNc1cnc2ccccc2c1 | 4 | 23µM* | -3% | 2%
COC(=O)C1=C(C)Nc2sc(C(N)=O)c(N)c2C1c1ccncc1 (stereo unspecified) | 4 | ? | -8% | 23µM*
Cc1cc2cc(C)c(NCCNC(=O)c3ccccc3)nc2cc1C | -4 | 2% | -7% | 12%
COc1ccc(-c2cc3nc(C)cc(NCCO)n3n2)cc1 | -15 | -1% | -8% | -12%
C[C@H](CO)N1C[C@H](C)[C@@H](CN(C)C(=O)Nc2ccc3c(c2)OCO3)Oc2c(NC(=O)c3ccncc3)cccc2C1=O | -23 | -3% | 7% | 1%
Cc1ccc(C)c(COc2coc(CN3CCN(C(=O)c4ccco4)CC3)cc2=O)c1 | 9 | 5% | 0% | 7%
O=S(=O)(c1ccc(OCC2CO2)cc1)c1ccc(OCC2CO2)cc1 (stereo unspecified) | -10 | ? | 5.6µM* | 18%
SMILES | Giardia kill | MCF10A rereplic | uPA generation | SW480 rerep
O=C(Nc1nc2ccccc2[nH]1)C1CCCO1 (stereo unspecified) | -5 | ? | -3% | 0%
COCCOC(=O)C1=C(C)NC(=S)NC1/C=C/c1ccccc1 (stereo unspecified) | 4 | -2% | 7% | 1%
Cn1c(CN2CCN(S(C)(=O)=O)CC2)nc2cc([N+](=O)[O-])ccc21 | 1 | ? | 0% | -2%
CCn1c2ccccc2c2cc(/C=N/O)ccc21 | 11 | 2% | 14% | 4.1µM*
O=C(Cn1cnc2c(OCc3ccccc3)ncnc21)NCc1ccccc1 | 24 | ? | ? | 15µM*
Cc1ccc(C2C(C(=O)c3cc4ccccc4o3)=C(O)C(=O)N2c2cc(C)on2)cc1 (stereo unspecified) | 4 | 9.2µM* | 0% | ?
CCN1/C(=C/c2cccc[n+]2C)Sc2ccc(OC)cc21 | 6 | 19% | ? | 1%
c1ccc(Nc2nc(-c3ccncc3)nc3ccccc23)cc1 | -15 | 17% | 9% | 3%
COc1cccc(Oc2ccc(C(F)(F)F)cc2NC(=O)CN2C(=O)NC3(CCCC3)C2=O)c1 | 10 | 18µM* | -44% | 57%
COc1cc(C(=S)N2CCCC2)cc(OC)c1OC | 0 | 3.7µM* | 25% | -20%
CC(=O)c1sc(N/N=C\c2ccc(Br)cc2)nc1C | -17 | 18µM* | -4% | ?
CCN(CC)c1ccc(/C=C/C(=O)C2C(=O)C=C(C)OC2=O)cc1 (stereo unspecified) | 7 | 18µM* | -6% | ?
C=CCN1C(=O)/C(=C\c2ccc(Cl)cc2)N=C1SCC(=O)NCCC | 6 | -3% | -4% | -7%
CCOC(=O)c1nnc(-c2ccccc2)nc1N1CC(C)OC(C)C1 (stereo unspecified) | 13 | -16% | -6% | ?
Cc1ccc2cc(/C=C/C(=O)c3ccco3)c(Cl)nc2c1 | -13 | 8.2µM* | 2% | ?
O=C(N/N=C/c1ccccc1O)c1cc[n+]([O-])cc1 | 24 | ? | -10% | 26µM*
Cc1cc(O)cc2c1C1CCC3(C)C(=O)CCC3C1C=C2 (stereo unspecified) | -2 | 11% | -1% | -8%
CC(C)CNC(=O)COC(=O)c1c2c(nc3ccccc13)/C(=C\c1cccs1)CC2 | -10 | ? | -2% | 6.5µM*
COc1cc(C2=NOC(C(=O)NCc3ccc(F)cc3)C2)cc(OC)c1OC (stereo unspecified) | -6 | 3.3µM* | nt | 0.73µM*
Brc1ccc(Br)c2cnccc12 | -2 | 0% | 4% | -3%
O=C1CCN(Cc2ccco2)C(=S)N1 | 16 | -56% | -1% | -11%
COc1ccc2oc(-c3ccccc3[N+](=O)[O-])cc(=O)c2c1 | -19 | 6.5µM* | -18% | 8.2µM*
c1ccc(-n2cnc3cc(NCc4ccncc4)ccc32)cc1 | 2 | ? | 2% | ?
CCN(CC)CCC(c1ccc(N(C)C)cc1)c1c(OC)cc(OC)c2c1OC(=O)CC2c1ccc(N(C)C)cc1 (stereo unspecified) | 27 | nt | nt | nt
Cc1cc(C(=O)NC2CCCN(Cc3ccc(Cl)cc3)C2)n(C)n1 (stereo unspecified) | 26 | ? | 0% | 0%
CCCN=C1N(CC)C[C@@H]2[C@@H]3C(=O)N(Cc4ccccc4)C(=O)[C@@H]3[C@](Cc3ccccc3)(C(=O)OC)N12 | 11 | 2% | 6% | -7%
COc1ccc2c(c1OC)CN1CCc3cc4c(cc3[C@@H]1[C@@H]2O)OCO4 | 5 | 14% | -2% | -5%
